Where “and” joins values, the source holds several entries; their conditions need not be identical. Equal values may be shown once. Some structures have more than one record in an assay (separate samples or runs), and their calls can disagree. Calls of active or inactive are those of the source. A call without a number means that no potency is given here. Unless noted, calls come from the whole dose curve; as a rule, active = well fitted curve in the direction sought with a large enough effect in the repeat runs; inconclusive = weak or mixed curves; inactive = no such curve, though single readings can be large; an effect the other way counts as inactive or inconclusive.
Tests used:
[1] = qHTS assay to identify small molecule antagonists of the thyroid receptor (TR) signaling pathway - cell viability counter screen (AID 743064); note: nearly all actives have a fitted effect of over 50% in size; note: potency is the fitted concentration of half-maximal effect
Procedure, shortened: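 Viability of T3-stimulated (1 nM final) GH3.TRE-Luc cells is measured by CellTiter-Fluor fluorescence after 23.5 h compound exposure at 37 °C plus 30 min reagent incubation.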

[2] = qHTS assay to identify small molecule antagonists of the thyroid receptor (TR) signaling pathway (AID 743065); note: nearly all actives have a fitted effect of over 55% in size; note: potency is the fitted concentration of half-maximal effect
Procedure, shortened: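 Antagonism measured as loss of luciferase signal in GH3 cells stably carrying a TRE-luciferase reporter, co-treated with compound and T3 (1 nM final) for 23.5 h at 37 C. Viability was read in the same well by CellTiter-Fluor.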

[3] = test system: thyroid hormone receptor (rat, GH3 cells); test: qHTS assay to identify small molecule agonists of the thyroid receptor (TR) signaling pathway (AID 743066; calls by dose curve)
[4] = target: Estrogen receptor (Homo sapiens) (UniProt P03372); test: qHTS assay to identify small molecule antagonists of the estrogen receptor alpha (ER-alpha) signaling pathway (AID 743069; active = well fitted curve in the direction sought with a large enough effect in the signal ratio in the repeat runs, not every such curve was filed as active; inconclusive = weak or mixed curves, or effect the other way; inactive = no such curve, though single readings can be large or run the other way; the % refers to the signal ratio; note: potency is the fitted concentration of half-maximal effect)
Procedure, shortened: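 Antagonist mode: compounds in DMSO were co-added with 17beta-estradiol to ER-alpha-bla HEK293 cells (2% charcoal-stripped serum) and left 18 h at 37C. Reporter inhibition was measured as FRET fluorescence after 2 h LiveBLAzer substrate at room temperature.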

[5] = qHTS assay to identify small molecule antagonists of the estrogen receptor alpha (ER-alpha) signaling pathway - cell viability counter screen (AID 743074; calls by dose curve;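 note: HEK293 cells carrying ER-alpha-UAS-bla reporter stimulated with 17beta-estradiol; nearly all actives have a fitted effect of over 45% in size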; note: potency is the fitted concentration of half-maximal effect)
[6] = target: Estrogen receptor (Homo sapiens) (UniProt P03372); test: qHTS assay to identify small molecule agonists of the estrogen receptor alpha (ER-alpha) signaling pathway (AID 743075; calls by dose curve;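 note: HEK293 GripTite cells with ER-alpha and UAS-driven beta-lactamase reporter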; note: potency is the fitted concentration of half-maximal effect)
[7] = target: Estrogen receptor (Homo sapiens) (UniProt P03372); test: qHTS assay to identify small molecule agonists of the estrogen receptor alpha (ER-alpha) signaling pathway using the BG1 cell line (AID 743079); note: nearly all actives have a fitted effect of over 20% in size; note: potency is the fitted concentration of half-maximal effect
[8] = qHTS assay to identify small molecule antagonists of the estrogen receptor alpha (ER-alpha) signaling pathway using the BG1 cell line (AID 743080; calls by dose curve;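 note: BG1 cells stimulated with 17beta-estradiol alongside compound; series mostly up to about 70 µM; nearly all actives have a fitted effect of over 25% in size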)
Procedure, shortened: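 BG1-Luc-4E2 cells (endogenous full-length ER-alpha, stable 4×ERE-luciferase) were starved 5 days in phenol-red-free medium with 10% charcoal-stripped FBS, plated 24 h, then given compound plus 17beta-estradiol for 21.5 h at 37 C; ONE-Glo luminescence read after 30 min.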

[9] = qHTS assay to identify small molecule antagonists of the estrogen receptor alpha (ER-alpha) signaling pathway using the BG1 cell line - cell viability counter screen (AID 743081);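 note: compound given together with 17beta-estradiol as the ER stimulus; nearly all actives have a fitted effect of over 45% in size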; note: potency is the fitted concentration of half-maximal effect
[10] = target: Aromatase (Homo sapiens) (UniProt P11511); test: qHTS assay to identify aromatase inhibitors (AID 743083); note: nearly all actives have a fitted effect of over 55% in size; note: potency is the fitted concentration of half-maximal effect
Chain of Aromatase (Homo sapiens) (P11511 whole entry, looked up): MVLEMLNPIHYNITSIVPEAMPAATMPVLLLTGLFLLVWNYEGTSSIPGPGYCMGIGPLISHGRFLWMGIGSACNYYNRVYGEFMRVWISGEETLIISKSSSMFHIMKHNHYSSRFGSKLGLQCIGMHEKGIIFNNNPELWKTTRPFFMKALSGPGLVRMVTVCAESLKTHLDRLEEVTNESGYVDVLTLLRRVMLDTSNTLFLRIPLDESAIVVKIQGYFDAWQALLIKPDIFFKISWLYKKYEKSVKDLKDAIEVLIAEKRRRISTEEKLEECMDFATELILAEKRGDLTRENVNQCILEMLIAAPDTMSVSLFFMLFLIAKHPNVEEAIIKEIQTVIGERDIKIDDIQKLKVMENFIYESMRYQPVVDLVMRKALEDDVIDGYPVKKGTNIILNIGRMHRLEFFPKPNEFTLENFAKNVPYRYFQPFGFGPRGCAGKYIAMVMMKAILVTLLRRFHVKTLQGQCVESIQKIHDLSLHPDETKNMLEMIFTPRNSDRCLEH

Chain of Estrogen receptor (Homo sapiens) (P03372 whole entry, looked up): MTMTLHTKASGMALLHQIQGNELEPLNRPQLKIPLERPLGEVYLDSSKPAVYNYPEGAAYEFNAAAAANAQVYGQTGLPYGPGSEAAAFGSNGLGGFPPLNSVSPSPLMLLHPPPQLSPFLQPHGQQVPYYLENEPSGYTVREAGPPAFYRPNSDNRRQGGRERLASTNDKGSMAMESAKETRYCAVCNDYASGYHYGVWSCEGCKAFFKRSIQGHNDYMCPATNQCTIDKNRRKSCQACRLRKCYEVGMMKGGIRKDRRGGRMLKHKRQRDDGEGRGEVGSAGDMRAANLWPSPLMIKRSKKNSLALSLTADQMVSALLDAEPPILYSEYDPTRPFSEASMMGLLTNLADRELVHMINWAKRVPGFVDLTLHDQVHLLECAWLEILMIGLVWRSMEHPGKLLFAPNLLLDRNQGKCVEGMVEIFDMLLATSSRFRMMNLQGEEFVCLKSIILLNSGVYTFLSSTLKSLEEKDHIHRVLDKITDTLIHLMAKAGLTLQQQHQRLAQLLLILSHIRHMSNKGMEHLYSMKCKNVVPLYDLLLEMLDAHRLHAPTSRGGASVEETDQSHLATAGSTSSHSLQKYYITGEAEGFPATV

SMILES	Potency [1]	Potency [2]	Potency [3]	Potency [4]	Potency [5]	Potency [6]	Potency [7]	Potency [8]	Potency [9]	Potency [10]
COc1cc(Cl)c(OC)cc1Cl	inactive	inactive	inactive	inactive	inactive	inactive	inactive	inactive	inactive	inactive
Brc1ccccc1	inactive	inactive	inactive	inactive	inactive	inactive	inactive	inactive	inactive	inactive
COCC(C)N(C(=O)CCl)c1c(C)csc1C (stereo unspecified)	inactive	inactive	inactive	inactive and 30.9 µM [inconclusive] (active)	inactive	inactive	inactive	inactive	inactive	inactive and 34.4 µM (active)
N#C/C(N)=C(/N)C#N	inactive	inactive	inactive	inactive	inactive	inactive	inactive	inactive	inactive	inactive
N#CCC#N	61.1 µM (active)	48.6 µM (active)	inactive	inactive	inactive	inactive	inactive	inactive	inactive	inactive
CCCN(CCCl)c1c([N+](=O)[O-])cc(C(F)(F)F)cc1[N+](=O)[O-]	inactive	inactive	inactive	inactive	inactive	inactive	inactive	inactive	inactive	inactive
O=C(CCl)c1ccc(Cl)cc1Cl	1.33 µM (active) and 4.33 µM (active) and inactive	1.5 µM (active) and 3.44 µM (active)	inactive	inactive	38.9 µM (active)	inactive	inactive	inactive	inactive	inactive
CCC(Cl)CCl (stereo unspecified)	inactive	inactive	inactive	inactive	inactive	inactive	inactive	inactive	inactive	inactive
O=NN1CCNCC1	inactive	inactive	inactive	inactive	inactive	inactive	inactive	inactive	inactive	inactive
COC(N)=O	inactive	inactive	inactive	inactive	inactive	inactive	inactive	inactive	inactive	inactive
Brc1ccc(Oc2ccccc2)cc1	inactive	inactive	inactive	inactive	inactive	inactive	inactive	inactive	inactive	inactive
CCN(C)N=O	inactive	inactive	inactive	inactive	inactive	inactive	inactive	inactive	inactive	inactive
CCBr	inactive	inactive	inactive	inactive	inactive	inactive	inactive	inactive	inactive	inactive
CC(=O)NC1CCSC1=O (stereo unspecified)	inactive	inactive	inactive	inactive	inactive	inactive	inactive	inactive	inactive	inactive
C=C(C#N)CCC#N	inactive	inactive	inactive	inactive	inactive	inactive	inactive	inactive	inactive	inactive
C[C@H]1CNCCc2ccc(Cl)cc21	inactive	inactive	inactive	inactive	inactive	inactive	inactive	inactive	inactive	inactive
ClCc1ccccc1	inactive	inactive	inactive	inactive	inactive	inactive	inactive	inactive	inactive	inactive
Nc1nc(=S)[nH][nH]1	inactive	inactive	inactive	inactive	inactive	inactive	inactive	inactive	inactive	inactive
CC(=O)[C@H]1CC[C@H]2[C@@H]3CC[C@H]4C[C@](C)(O)CC[C@]4(C)[C@H]3CC[C@]12C	inactive	inactive	inactive	inactive	inactive	inactive	inactive	inactive	inactive	inactive
Clc1ccc(C(OCCN2CCCCC2)c2ccccc2)cc1 (stereo unspecified)	9.02 µM (active)	11.4 µM (active)	inactive	inactive	inactive	inactive	inactive	inactive	inactive	inactive
C=CCC1([C@H](C)CCC)C(=O)NC(=O)NC1=O	inactive	inactive	inactive	inactive	inactive	inactive	inactive	inactive	inactive	inactive
O=C(C(Cl)(Cl)Cl)C(Cl)(Cl)Cl	inactive	inactive	inactive	inactive	inactive	inactive	inactive	inactive	inactive	inactive
Cc1ccc2ccccc2c1	inactive	inactive	inactive	inactive	inactive	inactive	inactive	inactive	inactive	inactive
II	inactive	inactive	inactive	inactive	inactive	inactive	inactive	inactive	inactive	

SMILES	Potency [1]	Potency [2]	Potency [3]	Potency [4]	Potency [5]	Potency [6]	Potency [7]	Potency [8]	Potency [9]	Potency [10]
CN(N=O)c1ccc([N+](=O)[O-])cc1	inactive	inactive	inactive	inactive	inactive	inactive	inactive	inactive	inactive	inactive
O=NN1CCCCCC1	inactive	inactive	inactive	inactive	inactive	inactive	inactive	inactive	inactive	inactive
Cc1ccc(N)cc1C	inactive	inactive	inactive	inactive	inactive	inactive	49 µM (active)	inactive	inactive	inactive
ClCC(Br)CBr (stereo unspecified)	inactive	inactive	inactive	inactive	inactive	inactive	inactive	inactive	inactive	inactive
C=CC(=O)OCC(C)C	inactive	inactive	inactive	inactive	inactive	inactive	inactive	inactive	inactive	inactive
CC(Cl)C(C)Cl (stereo unspecified)	inactive	inactive	inactive	inactive	inactive	inactive	inactive	inactive	inactive	inactive
CCCC(=O)Cl	inactive	inactive	inactive	inactive	inactive	inactive	inactive	inactive	inactive	inactive
C=CCCl	inactive	inactive	inactive	inactive	inactive	57.6 µM [activator] (active)	32.1 µM (active)	inactive	inactive	inactive
ClC=C(Cl)Cl	inactive	inactive	inactive	inactive	inactive	inactive	inactive	inactive	inactive	inactive
O=C(CBr)c1ccccc1	inactive	inactive	inactive	inactive	inactive	inactive	54.8 µM (active)	inactive	inactive	inactive
Clc1cc(Cl)c(Cl)c(Cl)c1	inactive	inactive	inactive	inactive	inactive	inactive		inactive	inactive	inactive
c1ccc(C2CC2)c(OCC2=NCCN2)c1	inactive	inactive	inactive	inactive	inactive	inactive	inactive	inactive		inactive
NC(=O)CI	inactive	inactive	inactive	inactive	inactive	inactive	inactive		inactive	inactive
CC(=O)CCC(C)=O	inactive	inactive	inactive	inactive	inactive	inactive	inactive		inactive	inactive
[O-][Cl+]O	inactive	inactive	inactive	inactive		inactive	inactive	inactive	inactive	inactive
CC1(C)[C@H](C=C(Cl)Cl)[C@@H]1C(=O)O[C@@H](C#N)c1cccc(Oc2ccccc2)c1	inactive	inactive	inactive	inactive	inactive	inactive		inactive	inactive	inactive
COC(=O)C(C)N(C(=O)Cc1ccccc1)c1c(C)cccc1C (stereo unspecified)	inactive	61.1 µM (active)	inactive	inactive	inactive	inactive	inactive		inactive	inactive
O=C(O)COc1ccc(Cl)cc1	inactive	inactive	inactive	inactive	inactive	inactive	inactive		inactive	inactive
C[N+](C)(C)CCCl	inactive	inactive	inactive	inactive	inactive		inactive	inactive	inactive	inactive
NNC(=O)c1cccnc1	inactive	inactive	inactive	inactive	inactive	inactive		inactive	inactive	inactive
O=[Se]=O	inactive	21.5 µM (active)	inactive	6.12 µM [inconclusive] (active)		inactive			19.2 µM (active)	inactive
CC(Cl)Cl	inactive	inactive	inactive	inactive	inactive	inactive			inactive	inactive
OCCCBr	54.5 µM (active)	61.1 µM (active)	inactive	inactive		inactive	inactive	inactive		inactive
CCCCNP(N)(N)=S	inactive	inactive	inactive	inactive	inactive	inactive		inactive	inactive	inactive
